From PubChem BioAssay (NCI)
The panel holds about 83,000 compounds, 20% with a hit somewhere; the sample as a whole holds those more often.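 Growth was measured after 48 h exposure to one concentration of compound in 96-well plates. Values under 10 count as active.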 The source made the active and inactive calls.

What was measured:
Test in all cases: NCI-60 one-dose screen, 48 h (100 = growth as untreated, 0 = no growth, -100 = all killed)
Settings in all cases: 10 µM unless noted
[1] = system: NCI-H23 lung
[2] = system: NCI-H226 lung
[3] = system: NCI-H322M lung
[4] = system: HOP-62 NSCLC
[5] = system: NCI-H460 lung
[6] = system: HOP-92 NSCLC
[7] = system: NCI-H522 lung
[8] = system: A549/ATCC NSCLC
[9] = system: 786-0 renal
[10] = system: COLO 205 colon

Measured: growth

COc1ncc(-c2ccc3nccc(-c4ccnnc4)c3c2)cc1NS(=O)(=O)c1ccc(F)cc1F
active: [1] 3.23% | [2] -4.7% | [3] -31.1% | [4] -14.1% | [5] 5.35% | [6] -1.41% | [7] -44% | [8] -61.6% | [9] 4.21% | [10] -83.2%

Cc1cc(N(CCNc2ccnc3cc(Cl)ccc23)Cc2cccs2)nc(Cl)n1
active: [1] 0.24% | [2] -30.2% | [3] -24.7% | [4] -29.4% | [5] -10.7% | [6] -27.9% | [7] -49.1% | [9] -97.6% | [10] -75.3%
inactive: [8] 15.8%

Cc1cc2c(-c3nc4ccccn4c3N)c(O)c(O)cc2c(O)c1-c1c(C)cc2c(-c3nc4ccccn4c3N)c(O)c(O)cc2c1O
active: [1] 9.67% | [5] 7% | [6] -8.82% | [7] -3.16% | [10] -48.5%
inactive: [2] 26% | [3] 29.3% | [4] 11.3% | [8] 16.4% | [9] 32.4%

CCCCn1c(C)nc2cc(Nc3nc(N4CCCCC4)nc4nc[nH]c34)ccc21
active: [6] -9.51%
inactive: [1] 51.4% | [2] 44.4% | [3] 81.8% | [4] 62.1% | [5] 65.5% | [7] 52.6% | [8] 48.4% | [9] 49.1% | [10] 28.9%

CO[C@H]1C[C@@H]2CC[C@@H](C)[C@@](O)(O2)C(=O)C(=O)N2CCCC[C@H]2C(=O)O[C@H]([C@H](C)C[C@@H]2CC[C@@H](OC(=O)C(C)(CO)CO)[C@H](OC)C2)CC(=O)[C@H](C)/C=C(\C)[C@@H](O)[C@@H](OC)C(=O)[C@H](C)C[C@H](C)\C=C/C=C/C=C/1C
active: [6] 9.36%
inactive: [1] 44.4% | [2] 34.3% | [3] 38.5% | [4] 21.8% | [5] 22.6% | [7] 22.7% | [8] 22% | [9] 26.2% | [10] 28.5%

O=C1CSC(c2c(F)cccc2Cl)N1NC(=O)C(O)(c1ccccc1)c1ccccc1 (stereo not given)
inactive: [1] 98.7% | [2] 95.3% | [3] 102% | [4] 86.8% | [5] 113% | [6] 86.3% | [7] 88.4% | [8] 96.2% | [9] 97% | [10] 104%

COc1ccc(C(=O)N2c3ccccc3Sc3ccccc32)c(F)c1
inactive: [1] 32.4% | [2] 46.1% | [3] 44.2% | [4] 37.1% | [5] 12% | [6] 42.3% | [8] 27.2% | [9] 23.1%
active: [7] 0.479% | [10] 8.26%

Nc1nc(Nc2ccccc2)c(C=Nc2ccccc2)c(=O)[nH]1
inactive: [1] 88.5% | [2] 86.5% | [3] 93.3% | [4] 73.7% | [5] 102% | [6] 66.8% | [7] 57.9% | [8] 89.6% | [9] 93.5% | [10] 107%

O=C(Nc1ccc(C(=O)Nc2ccc(C3=NCCCN3)cc2)cc1)Nc1ccc(C2=NCCCN2)cc1
inactive: [1] 63% | [2] 67.9% | [3] 84.8% | [4] 87.1% | [5] 75% | [6] 80.5% | [7] 71.6% | [8] 75.9% | [9] 96.7% | [10] 105%

Nc1c(C(=O)c2ccccc2)sc2nc(-c3cccs3)ccc12
inactive: [1] 36.8% | [2] 63.5% | [3] 51.1% | [4] 44.5% | [5] 12.1% | [6] 69.6% | [8] 19.6% | [9] 51.7%
active: [7] -25.7% | [10] -21.8%

Nc1ncnc2c1c(-c1cccc(OCc3ccccc3)c1)cn2C1CC(CN2CCC2)C1 (stereo not given)
inactive: [1] 33.6% | [2] 40.1% | [3] 42.9% | [5] 21.9%
active: [4] -29.5% | [6] -21% | [7] -23.6% | [8] 4.8% | [9] -70.4% | [10] -66.7%

COc1cc(OC)c(/C=C/S(=O)(=O)Cc2ccc(OC)c(NCC(=O)O)c2)c(OC)c1
inactive: [1] 31.9% | [2] 61.1% | [3] 47.1% | [4] 12.6% | [6] 43.9% | [9] 21.9%
active: [5] 1.56% | [7] -18% | [8] 9.08% | [10] -62.1%

CC1(O)CC(c2nc(-c3ccc4ccc(-c5ccccc5)nc4c3)c3c(N)nccn23)C1 (stereo not given)
active: [3] 0.394% | [6] -13.2% | [10] -22.2%
inactive: [1] 33.9% | [2] 36.1% | [4] 28.6% | [5] 25.2% | [7] 31.3% | [8] 33.5% | [9] 43.8%

C=CCC(=O)N[C@H](/C=C/C(=O)O)Cc1ccc(-c2cc(Cl)cc(Cl)c2)cc1
inactive: [1] 92.7% | [2] 86.2% | [3] 101% | [4] 82% | [5] 99.6% | [6] 96.4% | [7] 70.7% | [8] 76.9% | [9] 98.4% | [10] 95.7%

COc1cc(CCc2cc(NC(=O)c3ccc(N4C[C@@H](C)N[C@@H](C)C4)cc3)n[nH]2)cc(OC)c1
active: [10] 9.19%
inactive: [1] 40.1% | [2] 46.1% | [3] 22.7% | [4] 38.1% | [5] 24.6% | [6] 54.4% | [7] 40.4% | [8] 37.4% | [9] 38.6%

CN1CCC(COc2cnc(-c3cccc(Cn4nc(-c5cccc(C#N)c5)ccc4=O)c3)nc2)CC1
active: [10] -60.3%
inactive: [1] 62.5% | [2] 92.2% | [3] 88.7% | [4] 45.7% | [5] 52.4% | [6] 72.2% | [7] 25.5% | [8] 48.1% | [9] 61.9%

Cc1nn(-c2nc3ccccc3[nH]2)c2c1C(c1ccc(OCc3ccc(F)cc3)cc1)CC(=O)N2 (stereo not given)
inactive: [1] 46.9% | [2] 74.5% | [3] 70.4% | [4] 69.5% | [5] 48% | [6] 72% | [7] 30.5% | [8] 41.8% | [9] 63.4% | [10] 103%

COc1cc2cc(NCc3ccc(F)cc3)nc(C)c2cc1OC
inactive: [1] 26.5% | [2] 48.5% | [3] 52.5% | [4] 54.7% | [5] 26.4% | [6] 25.3% | [7] 59.9% | [8] 47.9% | [9] 32.2% | [10] 34.2%

NC(=O)c1c(OCc2c(F)cc(Br)cc2F)nsc1NC(=O)NCCCCN1CCCC1
inactive: [1] 21.2% | [3] 15.4%
active: [2] 9.08% | [4] -29.7% | [5] -23.1% | [6] -1.17% | [7] -61.8% | [8] -15.6% | [9] -57.2% | [10] -78.7%

CN1CCN(CCOc2cc(OC3CCOCC3)c3c(Nc4c(Cl)ccc5c4OCO5)ncnc3c2)CC1
active: [3] 2.76%
inactive: [1] 81.4% | [2] 100% | [4] 29.7% | [5] 89.9% | [6] 35.3% | [7] 11.5% | [8] 24.8% | [9] 48.1% | [10] 42.5%

NC[C@@](O)(c1ccc(Cl)cc1)c1ccc(-c2cn[nH]c2)cc1
active: [6] -1.15% | [9] 6.12% | [10] -22.8%
inactive: [1] 27.4% | [2] 43.9% | [3] 10.3% | [4] 15.2% | [5] 23.1% | [7] 17.7% | [8] 18.3%

COc1ccc2c(c1)cn1c3ccc(O)cc3nc(N)c21
active: [5] 8.48% | [10] 9.91%
inactive: [1] 25.5% | [2] 45.2% | [3] 40.2% | [4] 25.1% | [6] 17.2% | [7] 14.2% | [8] 38% | [9] 18.5%

N#Cc1cc2[nH]c3ccc(OC(F)(F)F)cc3c2oc1=O
inactive: [1] 83.7% | [2] 82.4% | [3] 93.5% | [4] 56.6% | [5] 87.6% | [6] 104% | [7] 42.4% | [8] 91.3% | [9] 93.9% | [10] 86.8%

CC(=O)OC(C(=O)c1ccccc1)c1ccccc1 (stereo not given)
inactive: [1] 111% | [2] 98.9% | [3] 99.8% | [4] 103% | [5] 101% | [6] 58% | [7] 90.6% | [8] 106% | [9] 100% | [10] 107%

FC(F)c1nc2ccccc2n1-c1nc(N2CCOCC2)nc(N2CCOCC2)n1
active: [1] 0.202% | [2] -3.17% | [3] -22.6% | [4] -15.1% | [5] 7.27% | [6] -32.2% | [7] -1.95% | [8] -17.2% | [9] -32.8% | [10] -25.1%

CCN1CCN(Cc2ccc(NC(=O)Nc3nc(-c4cc(OC)c(OC)c(OC)c4)cs3)cc2C(F)(F)F)CC1
active: [5] -1.08% | [9] -50.9% | [10] -68.4%
inactive: [1] 37.6% | [2] 56.8% | [3] 63% | [4] 49.9% | [6] 54.4% | [7] 55.9% | [8] 26.1%

CCN1CCN(c2cc(C)nc(N(CCCNc3ccnc4cc(Cl)ccc34)Cc3ccc4c(c3)OCO4)n2)CC1
inactive: [1] 36.8% | [2] 50.7% | [8] 11.5%
active: [3] 5.48% | [4] -38.8% | [5] 7.01% | [6] -24.9% | [7] -24.5% | [9] -80.2% | [10] -82.6%
